Common to all, as to experiment: PBM binding z-score (relative to random genomic background probes); higher = stronger binding; sequences stand for … in GC…GCGATTGACAGCGTAGAATGAAGG
Test [1] relates to FXR:RXRa (NR concentration 270 nM, RXRa partner concentration 90 nM). In a few lines:
(§1)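 Custom Agilent 4×180K protein-binding microarrays carried double-stranded probes, each with a 34-nt variable region. These regions held direct-repeat seeds, single-nucleotide variants, half-site ablations and random human genomic background sequences. Ligand-free nuclear receptor dimers were incubated on the arrays for 1 h, antibodies against each partner (one per run) detected binding, and scanned fluorescence was regression-normalized. Binding z-scores take the random background probes as reference.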

Test [2] deals with LXRa:RXRa (NR concentration 270 nM, RXRa partner concentration 90 nM). In a few lines: as §1
Test [3] concerns LXRa homodimer (NR concentration 270 nM). Summed up: as §1
Test [4] relates to LXRb:RXRa (NR concentration 270 nM, RXRa partner concentration 90 nM). Summed up: as §1
Test [5] has as its system LXRb homodimer (NR concentration 270 nM). In a few lines:
as §1

The test system of test [6] is PPARg:RXRa (NR concentration 180 nM, RXRa partner concentration 90 nM). Summed up:
as §1

For test [7], the system named is PPARg:RXRa 270nM:90nM, anti-RXR (NR concentration 270 nM, RXRa partner concentration 90 nM). Summed up:
as §1

In test [8] the test system is PPARg:RXRa 30nM:10nM, anti-RXR (NR concentration 30 nM, RXRa partner concentration 10 nM). Summed up: as §1
The test system of test [9] is PPARg:RXRa 90nM:30nM, anti-RXR (NR concentration 90 nM, RXRa partner concentration 30 nM). In a few lines:
as §1

The test system of test [10] is PPARg:RXRa DBDmut IVT, anti-RXR (DBD mutation: RXRa K156A/R161A, NR concentration 270 nM, RXRa partner concentration 90 nM). In a few lines: as §1
In test [11] the test system is PPARg:RXRa IVT, anti-PPARg (NR concentration 270 nM, RXRa partner concentration 90 nM). In a few lines: as §1
Test [12] relates to PPARg DBDmut:RXRa IVT, anti-PPARg (DBD mutation: PPARg1 K132A/R137A, NR concentration 270 nM, RXRa partner concentration 90 nM). In a few lines: as §1
Test [13] relates to PPARg DBDmut IVT, anti-PPARg (DBD mutation: PPARg1 K132A/R137A, NR concentration 270 nM). In a few lines:
as §1

Test [14] concerns PPARg homodimer (NR concentration 180 nM). Summed up:
as §1

For test [15], the system named is PXR:RXRa (NR concentration 270 nM, RXRa partner concentration 90 nM). In a few lines: as §1
In test [16] the test system is PXR homodimer (NR concentration 270 nM). In a few lines: as §1
The test system of test [17] is RARa:RXR (NR concentration 270 nM, RXRa partner concentration 90 nM). Summed up:
as §1

Test [18] has as its system RARa homodimer (NR concentration 270 nM). Summed up:
as §1

For test [19], the system named is RARb:RXRa (NR concentration 270 nM, RXRa partner concentration 90 nM). Summed up: as §1
Test [20] relates to PPARa:RXRa (NR concentration 270 nM, RXRa partner concentration 90 nM). Summed up:
as §1

Consider GCTTACGGGTCAAAGGTTATAACATGAATAGAAT, for which the PBM binding z-score is 7.52 in test [1]; 5.95 in [2]; 0.829 in test [3]; 5.89 in test [4]; 1.05 in [5]; 11.2 in test [6]. Moreover, the PBM binding z-score in [7] was found to be 9.66; in test [8], 8.65; in test [9], 10.4; in [10], 4.69; in test [11] it was 5.8; in [12], 1.74. Moreover, the PBM binding z-score was determined as 2.86 in [13]; 3.61 in [14]; 6.24 in test [15]; 0.489 in [16]; 8.14 in test [17]; 0.937 in [18]. In addition, the PBM binding z-score in test [19] stood at 4.53.

Take CAAAATAGGTCAAGGTCAAAGTCGGTTTGTGCCA: the PBM binding z-score in test [1] turned out to be 7.38; in test [2], 5.98; in [3] it was 4.65; in [4], 5.22; in test [5] it was 2.2; in test [6], 8.81. For the same sequence, the PBM binding z-score was 7.46 in [7]; 5.59 in [8]; 7.54 in test [9]; 7.7 in [10]; 8.26 in test [11]; 1.72 in test [12]. For the same sequence, the PBM binding z-score in [13] was 1.63; in [14] it was 4.28; in test [15], 5.51; in [16] it was 2.04; in test [17] it was 5.42; in [18], 1.28.

With CAAACTAGGTCACAGAGGTCAAAGTTCGTGCGTA, the PBM binding z-score in test [1] was 7.37; in test [2] it was 6.84; in test [3], 7.98; in test [4], 6.7; in test [5] it was 2.18; in test [20], 6.83. In addition, the PBM binding z-score in test [7] is 8.37; in test [8] it was 6.72; in [9], 8.5; in test [10] it was 8.27; in test [11], 8.9; in test [12], 4.88. The PBM binding z-score came out at 5.18 in test [13]; 6.43 in test [14]; 12.2 in test [16]; 3.28 in test [18]; 5.29 in [19].

On to TAGCCTAAGTCATGGGCCAGTATACCACGCGAAC, for which the PBM binding z-score in [1] is -0.178; in [2], -0.0929; in [3], -0.218; in test [4], -0.0253; in [5], -0.797; in [6], 0.437. Also, the PBM binding z-score is 0.385 in test [7]; -0.251 in test [8]; 0.254 in test [9]; -0.872 in test [10]; -0.144 in test [11]; -0.174 in [12]. Moreover, the PBM binding z-score was -0.856 in test [13]; -0.397 in test [14]; -0.259 in test [15]; -0.135 in [16]; 0.041 in test [17]; -0.286 in test [18]. Also, the PBM binding z-score in test [19] came to 0.0943.

Take CCTACTGGGCCAACAAGGTCATTGATGCCGATAA: the PBM binding z-score in test [1] is 2.09; in test [2] it was 2.49; in [3] it was 1.44; in test [4], 2.45; in [5], -0.582; in test [6] it was 3.23. Moreover, the PBM binding z-score was 3.3 in test [7]; 0.856 in [8]; 2.31 in [9]; 3.7 in [10]; 4.68 in [11]; -0.0965 in test [12]. Further, the PBM binding z-score in test [13] was -0.198; in [14], 2.24; in [15], 3.92; in test [16], 3.62; in [17] it was 3.64; in test [18], 0.0671. This sequence also registered a PBM binding z-score in test [19] of 2.8.

Take AGTCAAAGTTCAGTAGGTAACGTAAGATTCAGCT: the PBM binding z-score worked out at 2.64 in test [1]; 3.04 in [2]; 1.6 in [3]; 1.67 in test [4]; 0.481 in test [5]; 5.39 in test [6]. The PBM binding z-score in test [7] was 5.2; in test [8], 2.18; in [9] it was 4.2; in test [10] it was 2.06; in [11] it was 4.51; in test [12] it was 0.804. For the same sequence, the PBM binding z-score in test [13] turned out to be 1.29; in test [14], 1.65; in test [15], 2.51; in test [16] it was 1.37; in test [17], 1.49; in [18], 0.822. Also, in test [19], the PBM binding z-score was determined as 4.13.

As to CCTGCTAGGTCAATGGTCAGCTAAAGCAGCTCGC, the PBM binding z-score in test [1] is 3.01; in [2], 2.21; in [3] it was -0.22; in test [4], 1.4; in test [5], -0.359; in test [6], 4.36. Also, the PBM binding z-score in test [7] is 5.49; in test [8] it was 3.2; in test [9], 5.15; in test [10] it was 4.63; in [11], 4.19; in test [12] it was -1.03. For the same sequence, the PBM binding z-score was -1.12 in [13]; 0.944 in [14]; 0.92 in test [15]; -0.545 in test [16]; 1.82 in test [17]; -0.551 in test [18]. Further, the PBM binding z-score in [19] stood at 3.73.

(Values after the supplement of paper PMC6555819.)
